# HT1080 IDH1KD tx: HT-1080 IDH1 knockdown cell toxicity (counter line); HT-1080 IDH1 knockdown viability, ATP luminescence, 48 h; Potency, µM (highest dose often 46.1 µM), usual class: cytotoxic; 360,000 compounds, 2% hits
#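 Knockdown cells (IDH1KD HT-1080) received compounds 2 h after plating at 750 cells/well and were kept 48 h at 37 °C in 5% FBS RPMI. A CellTiter-Glo luminescence read gave % activity for curve fitting.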
# HT1080-NT tox: kills 2HG-producing HT-1080-NT fibrosarcoma cells; HT-1080-NT fibrosarcoma viability, CellTiter-Glo ATP luminescence, 48 h; AID 686970; Potency, µM (series often up to 46.1 µM), hits mostly cytotoxic; 360,000 compounds, 1.6% hits;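 further: NT is the 2HG producing partner of a matched IDH1 knockdown line; nearly all actives have a fitted effect of over 55% in size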
#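 HT-1080-NT fibrosarcoma cells (2HG-overproducing), 750 cells/well in RPMI with 5% FBS, dosed after 2 h and incubated 48 h at 37C. CellTiter-Glo luminescence normalized to DMSO and no-cell wells; concentration-response curves fitted and classed.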
# DT40 TDP1 no CPT: qHTS for Inhibitors of human tyrosyl-DNA phosphodiesterase 1 (TDP1): qHTS in cells in absence of CPT; AID 686978, 2013; 420,000 compounds, 15% hits; Potency, µM (series often up to 46.2 µM), usual class: inhibitors; DT40 Tdp1-/- hTDP1 cells, no CPT, ATP luminescence, 48 h; further: nearly all actives have a fitted effect of over 55% in size
#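 Stably hTDP1-transfected Tdp1-null chicken DT40 cells were treated with library compounds minus camptothecin and grown for at least 48 hr at 37 °C, after which cellular ATP was quantified by luminescence.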
# DT40 TDP1 CPT: DT40-hTDP1 cell growth loss with CPT | chicken DT40 Tdp1-/-;hTDP1 cells + 20 nM CPT, ATP luminescence, 48 h | Potency, µM (highest dose often 46.2 µM), actives largely listed as inhibitors | 420,000 compounds, 12% hits; further: nearly all actives have a fitted effect of over 55% in size
#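 Cell growth measured by CellTiter-Glo luminescence after a minimum 48 h, 37 C compound exposure with 20 nM CPT in Tdp1-knockout DT40 cells stably expressing hTDP1, seeded 400/well; qHTS titration format.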
# IL1B secr inh: inflammasome signaling inhibition, IL-1 beta readout | THP-1 LPS/ATP IL-1B secretion, AlphaLISA, 16 h; stronger effect = lower value | activity change, % at 57.5 µM | 360,000 compounds, 4.7% hits | AID 743279; in the data active means activity change below about -50%; inconclusive means mostly about -30% to -49%
#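 THP-1 cells pretreated 1 hr with compounds (up to 57.5 uM final), then stimulated with LPS (250 ng/mL final) plus ATP (1.25 mM final); secreted IL-1B measured by AlphaLISA after 16 hr, decreased signal indicating inhibition.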
# A number is an active result; . = inactive; ? = inconclusive; / = no result shown. In the library only some 19% were active in any assay of this set; here they are far more common. Unless noted, the call rests on the fitted dose curve; in most records, active means well fitted curve in the direction sought with a large enough effect; inconclusive means small, poorly fitted or top-dose-only effect, or another doubt; inactive means no such curve, though single readings can be large; an effect the other way counts as inactive or inconclusive.
SMILES,HT1080 IDH1KD tx,HT1080-NT tox,DT40 TDP1 no CPT,DT40 TDP1 CPT,IL1B secr inh
CCCCCCCCCCOC(=O)C[N+](C)(C)C/C=C(/C)Cl,.,.,3.66µM,8.2µM,?
Cc1ccc2c(c1)c(=O)c(C(=O)c1ccc3c(c1)OCO3)cn2Cc1ccc(Cl)cc1,/,/,16.4µM,?,/
Cc1ccc(OC(C)C(=O)N2CCN(CCc3ccncc3)CC2)cc1C (centres undefined),/,/,?,.,/
COc1ccc(S(=O)(=O)N2CCN(C(=O)c3cc4c(s3)CCC4)CC2)cc1,.,.,?,?,.
COc1cc(F)ccc1-c1csc(C(O)c2ccc(F)cc2)n1 (centres undefined),?,.,?,23µM,.
COc1cccc(-c2c(-c3cc(OC)cc(OC)c3)n(C)c3ccc(-c4cnc(OC)nc4)cc23)c1,.,.,14.6µM,?,.
O=C(CN1CCCCC1)Nc1ccc(S(=O)(=O)c2ccc(NC(=O)CN3CCCCC3)cc2)cc1,.,.,13µM,16µM,.
Cc1ccc(C)c(NC(=S)N2CCCCCC2)c1,.,.,16µM,21µM,.
O=C(Nc1ccc2nc([C@H]3C[C@H](O)[C@@H](CO)O3)[nH]c2c1)NC(c1ccccc1)c1ccccc1,.,.,.,.,.
COc1cc(-c2cc(OC)c(O)c(OC)c2)cc(OC)c1O,?,.,9.2µM,16µM,.
CCN(CC)C(=O)c1ccc(Nc2nnc(-c3ccc(C)c(S(=O)(=O)NC)c3)c3ccccc23)cc1,/,/,21µM,26µM,/
Cc1nn(Cc2ccc(F)cc2)c(C)c1NC(=O)CCCn1nc([N+](=O)[O-])cc1C,.,.,.,.,.
COc1ccc(N(CC(=O)Nc2ccc(F)c(F)c2)S(=O)(=O)c2c(C)n[nH]c2C)cc1,.,.,.,.,.
Cc1ccc(-c2csc3ncnc(N4CCN(c5ccccc5O)CC4)c23)cc1,.,.,14.6µM,?,-61.3
Cc1cccc2sc(N(CCN(C)C)C(=O)c3cc(Cl)sc3Cl)nc12,.,.,?,?,.
Cc1cc(NC(=O)Cn2nnc(-c3ccccc3NC(=O)c3ccccc3F)n2)no1,.,.,.,.,.
O=C(NCCN1CCC(n2c(=O)[nH]c3ccccc32)CC1)c1cccc(F)c1,.,.,.,.,-73.9
CCN(c1ccccc1)S(=O)(=O)c1cccc(C(=O)NCC(c2ccco2)N2CCCCC2)c1 (centres undefined),?,.,16µM,?,-55
CC(=O)c1ccc(S(=O)(=O)Nc2cccc(-c3ccc(N4CCCCCC4)nn3)c2)cc1,/,/,.,.,/
CCN1CCN(c2cc(C)c3cc(NC(=S)N4CC(C)CC(C)C4)ccc3n2)CC1 (centres undefined),16µM,?,?,?,-89
COc1cccc2cc(-c3csc(-c4ccc(Cl)cc4)n3)c(=O)oc12,/,/,.,.,/
O=c1cc(CO)oc(C(Nc2ccccn2)c2ccccc2Cl)c1O (centres undefined),.,.,.,.,.
CCOc1ccccc1C(=O)Nc1cc2c(cc1N1CCCCC1)n(C)c(=O)n2C,/,/,18.4µM,14.6µM,/
COc1ccc2cc(-c3[nH]ncc3CN3CCCN(c4ccccc4)CC3)ccc2c1,?,?,?,23µM,?
O=C1CC(N2CCC(c3nc4ccccc4[nH]3)CC2)C(=O)N1c1ccccc1F (centres undefined),.,.,?,26µM,.
SMILES,HT1080 IDH1KD tx,HT1080-NT tox,DT40 TDP1 no CPT,DT40 TDP1 CPT,IL1B secr inh
COc1ccc(CCN(C)c2ccc(S(=O)(=O)N3CCCC3)cn2)cc1OC,.,.,?,?,.
Cc1nn2c(-c3cccc(NC(=O)CSc4nc5ccccc5o4)c3)nnc2c2ccccc12,.,.,7.3µM,12µM,.
Cn1c2ccccc2c2cc(/C=C(\NC(=O)c3ccccc3)C(=O)O)ccc21,.,.,.,.,.
Cc1[nH]c2ccccc2c1C(=O)C(=O)N1CC=C(c2ccccc2)CC1,21µM,?,23µM,15µM,.
O=C1NC[C@@H](CCCCN2C[C@H](Cc3ccccc3)N(CCC3CCCCC3)C(=O)C2=O)N(CC2CCCCC2)C1=O,.,.,.,.,.
Cc1cc(C)n(-c2cc(N3CCN(S(=O)(=O)c4ccc5ccccc5c4)CC3)ccc2[N+](=O)[O-])n1,.,.,9.2µM,?,.
COC(=O)C(c1ccccc1)C(CC(=O)c1ccccc1)c1ccccc1 (centres undefined),.,.,?,.,.
COc1ccc(S(=O)(=O)N2CCCC(C(F)(F)F)C2)cc1 (centres undefined),.,.,.,.,.
COc1ccc(/C=N/n2c(SC)nnc2-c2ccccc2)c(OC)c1OC,?,.,2.1µM,3.3µM,.
